{"source": "PubChem BioAssay AID463195", "about": "(Sanford-Burnham Center for Chemical Genomics, 2010)", "note": "Hit rate of the full screen: of about 330,000 compounds, about 4,600 (1.4%) were called active.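 The calls were made as follows: active = inhibition of 40% or more at the single tested concentration; inactive = the rest.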 Shown is part of a subset that was picked to be rich in actives.", "data": [{"assay": "growth inhibitors of isogenic TIM10 control yeast, primary screen, counter-screen for tim10-1 yeast inhibitor project, luminescence, uHTS (AID 463195);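 also: wild-type TIM10 isogenic control strain grown at permissive 25 °C; 0% = DMSO yeast wells and 100% = minimal medium wells without yeast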", "conditions": "S. cerevisiae TIM10 strain growth, BacTiter-Glo luminescence, 24 h; at 10 µM; hits give high values", "values": [{"smiles": "O=C(Nc1ccc(O)cc1)c1ccc(NC(=O)c2ccco2)cc1", "inhibition": "-7.64% (inactive)"}, {"smiles": "CC(=O)N1C(C)c2ccccc2C(C)(C)CC12CCCCC2", "note": "(centres undefined)", "inhibition": "41.9% (active)"}, {"smiles": "CN1CCC2(CC1)NC(=O)NC2=O", "inhibition": "-10.9% (inactive)"}, {"smiles": "Cc1cccc(C)c1NC(=O)CSc1nnc(-c2ccccc2)n1Cc1ccc2c(c1)OCO2", "inhibition": "-0.243% (inactive)"}, {"smiles": "O=C(OCC(=O)N1CCN(c2ccccc2)CC1)c1ccc([N+](=O)[O-])s1", "inhibition": "-16.2% (inactive)"}, {"smiles": "Cc1[nH]c2ccccc2c1C(=O)COC(=O)c1c(-c2ccccc2)noc1C", "inhibition": "48.3% (active)"}, {"smiles": "O=C(c1ccc(F)cc1)C1CCN(Cc2cn[nH]c2-c2ccccc2)CC1", "inhibition": "7.29% (inactive)"}, {"smiles": "C=CC[C@H](CC(=O)N(CCO)Cc1ccccc1)C(=O)N[C@@H](COC(=O)[C@@H](CC=C)Cc1ccc(F)cc1)Cc1ccccc1", "inhibition": "5.57% (inactive)"}, {"smiles": "O=C(COC(=O)c1ccc(Br)o1)NC12CC3CC(CC(C3)C1)C2", "inhibition": "25.9% (inactive)"}, {"smiles": "O=S(=O)(ON(c1ccccc1)S(=O)(=O)c1ccccc1)c1ccccc1", "inhibition": "45.9% (active)"}, {"smiles": "COc1ccc(CN2CCC(n3nccc3NC(=O)CCCc3ccccc3)CC2)cc1C", "inhibition": "4.88% (inactive)"}, {"smiles": "CCc1cc(C(N)=O)c(NC(=O)c2ccc(OC)cc2)s1", "inhibition": "48.7% (active)"}, {"smiles": "Cc1nc2cc(C(F)(F)F)ccc2n1CCNc1nc(-c2cc(Cl)c(N)c(Cl)c2)cs1", "inhibition": "3.25% (inactive)"}, {"smiles": "FC(F)(F)C1CCCN(c2nsc3ccccc23)C1", "note": "(centres undefined)", "inhibition": "2.15% (inactive)"}, {"smiles": "CCn1nc(C)c(CNC(=O)C2CCC(=O)N(Cc3cccc(F)c3)C2)c1C", "note": "(centres undefined)", "inhibition": "-0.612% (inactive)"}, {"smiles": "O=S(=O)(NN=C1CCCCCCC1)c1ccc(Br)cc1", "inhibition": "17.3% (inactive)"}, {"smiles": "CCCCN(CCCC)CC(O)Cn1c2ccccc2c(=O)c2ccccc21", "note": "(centres undefined)", "inhibition": "-7.98% (inactive)"}, {"smiles": "CC(=O)Nc1ccc(S(=O)(=O)N(C)CC(=O)NCCC2=CCCCC2)cc1", "inhibition": "3.82% (inactive)"}, {"smiles": "O=C(CN1CCN(C2CCCCC2)CC1)Nc1ccccc1N1CCCCC1", "inhibition": "4.11% (inactive)"}, {"smiles": "O=C(NCc1ccc2c(c1)OCO2)c1sccc1Br", "inhibition": "9.81% (inactive)"}, {"smiles": "CCN(CCCCOC(=O)c1ccc(OC)c(OC)c1)C(C)Cc1ccc(OC)cc1", "note": "(centres undefined)", "inhibition": "-1.12% (inactive)"}, {"smiles": "O=C1OCCN1C(=O)[C@H]1[C@H](c2ccccc2)C(c2ccc(F)cc2)=NN1c1ccccc1", "inhibition": "13.6% (inactive)"}, {"smiles": "Oc1ccc(/C=N/N(Cc2ccccc2)c2ccccc2)cc1", "inhibition": "46% (active)"}, {"smiles": "Cc1ccc(NC(=O)C2CCCN2C(=O)OCc2ccccc2)cc1C", "note": "(centres undefined)", "inhibition": "-1.12% (inactive)"}, {"smiles": "COc1ccc(CCNCC(O)Cn2ccc3ccccc32)cc1OC", "note": "(centres undefined)", "inhibition": "-8.76% (inactive)"}, {"smiles": "O=C1N(c2ccccc2)C(=Nc2ccccc2)SC12CC2", "inhibition": "13.6% (inactive)"}, {"smiles": "CCCc1[nH]nc2c1C(c1ccc(OC(=O)c3ccco3)cc1)C(C#N)=C(N)O2", "note": "(centres undefined)", "inhibition": "3.44% (inactive)"}, {"smiles": "N/C(=N\\OC(=O)N1c2ccccc2Sc2ccccc21)c1ccc(Br)cc1", "inhibition": "-9.5% (inactive)"}, {"smiles": "COC(C[C@@H](O)C[C@H](O)[C@H](C)OCc1ccccc1)OC", "inhibition": "-0.06% (inactive)"}, {"smiles": "CCOC(=O)c1c(NC(=O)c2ccc(S(=O)(=O)N(C)CC3CCCO3)cc2)sc2c1CC(C)(C)NC2(C)C", "note": "(centres undefined)", "inhibition": "-10.5% (inactive)"}, {"smiles": "O=C(CN1CCC(O)(c2ccccc2)CC1)Nc1ccc2c(c1)OCCO2", "inhibition": "-4.11% (inactive)"}, {"smiles": "CN(C)CCCN(C(=O)c1ccc(S(=O)(=O)N2CCCCCC2)cc1)c1nc2cc3c(cc2s1)OCCO3", "inhibition": "11.4% (inactive)"}, {"smiles": "CSCCC(NS(=O)(=O)/C=C/c1ccccc1)C(=O)N1CCC(C)CC1", "note": "(centres undefined)", "inhibition": "43.1% (active)"}, {"smiles": "COc1cc(/C=N/n2c(C)n[nH]c2=S)ccc1OCc1ccccc1", "inhibition": "8.61% (inactive)"}, {"smiles": "COc1ccc2c(c1)cc1n2CCN=C1NN", "inhibition": "76.6% (active)"}, {"smiles": "COC(=O)c1sccc1NC(=O)COc1ccc(Cl)cc1", "inhibition": "12.6% (inactive)"}, {"smiles": "O=C(CCc1nc(-c2ccccc2)no1)Nc1cccc(C(=O)NC2CC2)c1", "inhibition": "-6.75% (inactive)"}, {"smiles": "CCOC(=O)C1CN(S(=O)(=O)c2ccc(OC)cc2)c2cc(Cl)ccc2O1", "note": "(centres undefined)", "inhibition": "15.1% (inactive)"}, {"smiles": "CCOC(=O)CNC(=O)CSc1nc2cccnc2n1CC", "inhibition": "7.72% (inactive)"}, {"smiles": "COc1ccc(-c2cn3ccc(C)cc3n2)cc1", "inhibition": "30.2% (inactive)"}, {"smiles": "COC(=O)Nc1ccc(S(=O)(=O)N2CCN(CCN3C(=O)C4C5C=CC(C5)C4C3=O)CC2)cc1", "note": "(centres undefined)", "inhibition": "-10.8% (inactive)"}, {"smiles": "Cc1ccc(NC(=O)c2ccc(Oc3ncccn3)cc2)cc1", "inhibition": "9.43% (inactive)"}, {"smiles": "CN1CCN(S(=O)(=O)c2cccc(C(=O)Nc3sccc3C#N)c2)CC1", "inhibition": "-3.26% (inactive)"}, {"smiles": "CO/N=C/c1cn(-c2ccc(Cl)cc2)nn1", "inhibition": "5.41% (inactive)"}, {"smiles": "CC(C)(C)C1CCC(=NNC(=O)c2cc(-c3ccccc3)n[nH]2)CC1", "note": "(centres undefined)", "inhibition": "-10.2% (inactive)"}, {"smiles": "COC(=O)c1c(NC(=O)COc2ccc(Cl)cc2Cl)sc2c1CC(C)(C)NC2(C)C", "inhibition": "41.3% (active)"}, {"smiles": "COc1ccccc1-n1ccnc(SCC(=O)NC2CCCCC2)c1=O", "inhibition": "15.4% (inactive)"}, {"smiles": "CC1(C)NC(=O)N(CCCCSc2ccc(Cl)cc2)C1=O", "inhibition": "-13.6% (inactive)"}, {"smiles": "O=C(COC(=O)Cc1ccc([N+](=O)[O-])cc1)NC1CCCCCC1", "inhibition": "11.9% (inactive)"}, {"smiles": "Cc1ccccc1N(C(=O)Cc1cccs1)C(C(=O)NC1CCCCC1)c1cn(C)nc1C", "note": "(centres undefined)", "inhibition": "18.5% (inactive)"}, {"smiles": "Cc1ccc(C(=O)O/N=C(\\N)c2ccccn2)cc1Cl", "inhibition": "28.2% (inactive)"}, {"smiles": "Cc1ccc(OCc2n[nH]c(=S)n2-c2ccccc2)cc1", "inhibition": "16.5% (inactive)"}, {"smiles": "O=[N+]([O-])c1cccc2ncccc12", "inhibition": "-18% (inactive)"}, {"smiles": "O=C1c2ccccc2S(=O)(=O)N1CC(O)Cn1c2ccccc2c2ccccc21", "note": "(centres undefined)", "inhibition": "79.5% (active)"}, {"smiles": "C=C1C2C[C@H](O)C(C)(C)[C@@]2(O)[C@H](O)C[C@]23C[C@@](C)(O)[C@H](CC[C@H]12)[C@H]3O", "note": "(some centres undefined)", "inhibition": "-10.5% (inactive)"}, {"smiles": "COc1cccc2cc(/C(C)=N/NC(=O)c3ccco3)oc12", "inhibition": "7.37% (inactive)"}, {"smiles": "CSC(=S)N/N=C/c1c[nH]c2ccccc12", "inhibition": "43.5% (active)"}, {"smiles": "C=CCNC(=S)NNC(=O)COc1c(Cl)cc(Cl)cc1Cl", "inhibition": "57.7% (active)"}, {"smiles": "Cc1[nH]c(=O)c(C(=O)/C=C/c2ccccc2)c2c1CCCC2", "inhibition": "45% (active)"}]}]}
